Results on eight molecules are retold here after PubChem BioAssay.

The nature of assay [1]: inhibitors of TNFa-induced NFkB p65 translocation, primary screen, imaging, HUVEC, MLSMR starter and 10KST1 sets (AID 438;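 active means inhibition above 20% together with a positive visual image hit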;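 further: compound added about 3h40 before a 20 min TNFalpha stimulation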;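 on inhibition: signal is the nuclear over cytoplasmic p65 intensity ratio per well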). To be noted: HUVEC TNFa-induced p65 nuclear translocation; cell count: measured here: nuclei count (cytotoxicity indicator), at 2.08 µM; inhibition: at 2 µM, stronger effect = higher value, 0% TNFa-plus-vehicle, 100% no-TNFa wells.
A short description of assay [2]: inhibitors of mutant huntingtin aggregation, primary screen, imaging, exon1htt(103Q)mCFP cells, high-content imaging (AID 483;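 active means visual image review flags a hit and inhibition of aggregation exceeds 20%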;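 further: compound exposure lasted 3 days before fixation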;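 on nuclei count: percent of the per-plate median nuclei count of sample wells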). To be noted: exon1htt(103Q)mCFP cell line, aggregate imaging, at 2 µM; inhibition of aggregation: stronger effect = higher value; nuclei count: measured here: cell count, toxicity.
Assay [3] is described as follows: inhibitors of E-selectin induction by TNFa, primary screen, imaging, HUVEC, immunofluorescence, MLSMR starter and 10KST1 sets (AID 487;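 active means visually confirmed hit in the image check and inhibition above 20%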;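 on inhibition: signal is fraction of cell area covered by stained E-selectin grains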;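 on nuclei count: 100% = median nuclei count of all wells on the same plate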). To be noted: HUVEC TNFalpha-induced E-selectin immunofluorescence imaging, at 2 µM; inhibition: stronger effect = higher value; nuclei count: measured here: cell number, toxicity.
The nature of assay [4]: DUSP6 inhibitors restoring Erk phosphorylation by chemical complementation, primary imaging in DUSP6-transfected HeLa (AID 609;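 active means compounds giving at least 50% inhibition in the cell-based MKP-3 phosphatase rescue imaging test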;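 on inhibition: phospho-Erk level distribution per well compared with pooled transfected vehicle control wells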). To be noted: HeLa MKP-3 transfected, phospho-Erk imaging KS statistic, at 10 µM, cells stimulated with TPA for 15 min.
Assay [5] has as its target Dual specificity protein phosphatase 6 (Homo sapiens) (UniProt Q16828). The assay is described as above. To be noted: HeLa MKP-3 transfected, phospho-Erk imaging KS statistic; at 10 µM; stronger effect = higher value; cells stimulated with TPA for 15 min.
Assay [6] addresses Voltage-gated potassium channel subunit beta-2 (Rattus norvegicus) (UniProt P62483). As to the kind of experiment: KvBeta enzyme negative modulators, primary screen, biochemical, NADPH fluorescence (AID 622;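 active means fluorescence slope higher than the sample average by over 3 SD, cut at about -0.22 in these data, passing the limit was not always enough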;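 further: slope of raw intensity against log time taken from 70 to 1610 s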). To be noted: recombinant KvBeta, 4-cyanobenzaldehyde reduction, at 10 µM, stronger effect = higher value.
Assay [7] shares this target. Kind of assay: KvBeta positive modulators, primary screen, biochemical, NADPH fluorescence (AID 623;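 active means NADPH fluorescence slope more negative than the mean of all samples by about 3 SD, 99.7% confidence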;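 further: fluorescence intensity change per second fitted from 20 to 320 s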). To be noted: Recombinant KvBeta, NADPH fluorescence decrease slope, 10 min; at 10 µM; stronger effect = lower value.
For assay [8], the target named is Muscarinic acetylcholine receptor M4 (Homo sapiens) (UniProt P08173). Kind of assay: compounds altering M4/GIRK thallium flux, either direction, primary screen, M4 allosteric agonist project, cell-based, HEK293 M4/GIRK, BTC-AM (AID 625;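 active means fluorescence slope after compound addition differing from the mean of all tested samples at 99.7% confidence, mostly higher but some lower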;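 further: thallium influx through GIRK channels coupled to M4 in HEK293 cells with BTC-AM dye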). To be noted: at 10 µM, actives lie on both sides.
Assay [9] is described as follows: inhibitors of larval lipid processing in zebrafish, primary screen, whole organism, PED6 fluorescence, gall bladder and intestine (AID 686;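 active means a full or partial loss of lipid-probe fluorescence in the fish gall bladder, intestine or both, judged by eye; inactive means no fluorescence loss, or compound toxic to the fish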;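 further: larvae 5 to 7 days old with five fish per well; signal comes from phospholipase A2 cleavage of quenched PED6 carried via bile; overnight exposure to compound and PED6 before scoring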). To be noted: Zebrafish larvae PED6 lipid processing, fluorescence scoring; screened at 20 µM (by protocol).
A short description of assay [10]: inhibitors of Chlamydomonas gravitaxis, primary screen, whole organism, Chlamydomonas reinhardtii, WT vs cilia-less mutant, absorbance, 96-well (AID 463189).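 Further: 0% = wild type cc124 cells in DMSO and 100% = ciliumless bld1 mutant cells.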 To be noted: OD600 absorbance, 2 days, at 10 µM, stronger effect = higher value.
The nature of assay [11]: inhibitors of Sendai virus-induced IRF3 signaling, primary screen, TLR/RLR signaling modifier project, cell-based, Sendai virus stimulus, luciferase, 10K MLSCN set (AID 602276;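 active means inhibition at or above 50% at 10 µM; inactive means inhibition below 50%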;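 further: firefly luciferase from ISG56 promoter only with Renilla not read in this screen; 0% = Sendai virus plus DMSO and 100% = medium plus DMSO without virus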). To be noted: HEK293 RL24 IRF3 luciferase reporter, at 10 µM, stronger effect = higher value. On the technique in general: A reporter such as luciferase makes a cellular process visible.
Assay [12] can be described thus: inhibitors of poly I:C-induced TLR3 signaling, primary screen, cell-based, poly I:C stimulus, luciferase, 10K MLSCN set (AID 602277;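 active means inhibition of the reporter signal at or above 50%; inactive means inhibition below 50%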). To be noted: HEK293-TLR3 RL24 IRF3 luciferase reporter, at 10 µM, stronger effect = higher value.
Assay [13] addresses Alpha-2C adrenergic receptor (Homo sapiens) (UniProt P18825). Kind of assay: modulators of alpha2C/GIRK thallium flux, primary screen, cell-based, HEK293 alpha2C/GIRK1/2 (AID 624;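 active means fluorescence slope after compound addition differing from the mean of all screened samples at 99.7% confidence, in either direction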;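 further: slope of fluorescence ratio to pre-addition baseline per second over 15 to 24 s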). To be noted: thallium flux BTC fluorescence, at 10 µM, actives lie on both sides.
Where [14] appears, read: measured here: cell density z-score.
Setting [15] is: measured here: nuclear c-Myc green intensity z-score.
The mark [16] stands for this setting: measured here: nuclear pErk red intensity z-score, stronger effect = higher value.

Each structure is given as a SMILES string. Several values for one entry are separate records, joined by “and”; a condition that tells them apart may be missing. Equal values may be shown once. Activity calls are given as the source filed them.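 How the source made its calls, unless noted: active means inhibition at or above 50% relative to wild type and mutant plate controls; inactive means inhibition below 50%.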

The inhibition is the relative decrease from the control value, in per cent.

Dual specificity protein phosphatase 6 (Homo sapiens), sequence (Q16828 whole entry, looked up): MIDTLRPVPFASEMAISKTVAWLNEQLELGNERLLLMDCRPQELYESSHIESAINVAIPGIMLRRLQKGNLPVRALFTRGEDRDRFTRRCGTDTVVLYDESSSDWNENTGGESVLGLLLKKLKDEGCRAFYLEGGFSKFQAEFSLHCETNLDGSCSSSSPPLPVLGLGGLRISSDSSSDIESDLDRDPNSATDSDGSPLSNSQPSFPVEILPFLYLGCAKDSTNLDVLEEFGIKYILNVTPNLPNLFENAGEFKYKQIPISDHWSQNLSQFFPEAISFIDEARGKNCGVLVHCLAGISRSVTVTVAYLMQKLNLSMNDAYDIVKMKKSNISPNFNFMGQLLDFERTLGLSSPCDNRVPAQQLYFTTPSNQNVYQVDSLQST
Alpha-2C adrenergic receptor (Homo sapiens), sequence (P18825 whole entry, looked up): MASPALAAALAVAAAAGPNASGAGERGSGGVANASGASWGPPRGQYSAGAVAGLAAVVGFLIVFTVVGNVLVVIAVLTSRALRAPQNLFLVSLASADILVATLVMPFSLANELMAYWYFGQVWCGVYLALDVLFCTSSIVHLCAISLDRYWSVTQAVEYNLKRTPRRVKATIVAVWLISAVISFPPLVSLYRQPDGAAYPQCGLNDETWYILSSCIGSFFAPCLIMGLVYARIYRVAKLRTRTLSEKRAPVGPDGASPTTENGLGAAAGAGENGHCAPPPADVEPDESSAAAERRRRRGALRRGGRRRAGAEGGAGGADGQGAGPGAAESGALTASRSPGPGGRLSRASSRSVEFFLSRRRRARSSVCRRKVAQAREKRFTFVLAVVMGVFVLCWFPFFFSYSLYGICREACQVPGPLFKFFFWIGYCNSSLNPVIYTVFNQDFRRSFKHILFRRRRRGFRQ
Voltage-gated potassium channel subunit beta-2 (Rattus norvegicus), sequence (P62483 whole entry, looked up): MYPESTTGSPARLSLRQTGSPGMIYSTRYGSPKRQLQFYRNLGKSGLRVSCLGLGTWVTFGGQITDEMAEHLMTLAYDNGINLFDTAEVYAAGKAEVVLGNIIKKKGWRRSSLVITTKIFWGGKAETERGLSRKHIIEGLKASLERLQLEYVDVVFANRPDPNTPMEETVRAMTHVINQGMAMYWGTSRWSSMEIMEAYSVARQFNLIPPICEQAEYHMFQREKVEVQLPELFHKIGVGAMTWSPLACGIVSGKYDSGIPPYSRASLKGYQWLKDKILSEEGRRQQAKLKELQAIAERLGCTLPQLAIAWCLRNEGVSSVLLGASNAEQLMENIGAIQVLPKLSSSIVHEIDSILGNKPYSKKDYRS
Muscarinic acetylcholine receptor M4 (Homo sapiens), sequence (P08173 whole entry, looked up): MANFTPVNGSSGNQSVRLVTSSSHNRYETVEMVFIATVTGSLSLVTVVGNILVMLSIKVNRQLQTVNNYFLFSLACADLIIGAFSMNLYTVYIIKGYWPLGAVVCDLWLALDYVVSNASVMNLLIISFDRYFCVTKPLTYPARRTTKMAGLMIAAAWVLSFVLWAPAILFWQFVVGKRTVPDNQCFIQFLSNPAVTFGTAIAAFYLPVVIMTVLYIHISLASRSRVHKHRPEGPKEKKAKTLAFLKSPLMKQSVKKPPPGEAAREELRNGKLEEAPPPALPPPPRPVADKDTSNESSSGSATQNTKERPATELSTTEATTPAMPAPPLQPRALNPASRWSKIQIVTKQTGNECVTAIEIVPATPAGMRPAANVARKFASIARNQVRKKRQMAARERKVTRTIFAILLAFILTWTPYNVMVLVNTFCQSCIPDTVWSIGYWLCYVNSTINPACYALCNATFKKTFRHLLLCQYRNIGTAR

For `Cc1ccc(-n2ncc3c(N4CCN(c5ccccc5)CC4)ncnc32)c(C)c1`, the cell count in [1] came out at 600. Moreover, the inhibition in [1] is -15.9% (inactive); in assay [3], -27.8% (inactive); in [5], -12.6% (inactive); in [10], 2.19% (inactive); in assay [11] it was 20.5% (inactive); in assay [12] it was -19.9% (inactive). The inhibition of aggregation in assay [2] was -1.5% (inactive). Further, the nuclei count in [2] was 113%; in [3], 154%. Besides, the results for the z-score in assay [4] (setting [14]), in assay [4] (setting [15]) and in assay [4] (setting [16]) were -0.444, -0.19 and 1.79, respectively. The fluorescence slope was -0.379 (inactive) in assay [6] and 0.00708 (inactive) in assay [8]. For the same molecule, the NADPH fluorescence slope in [7] is -5e-05 (inactive). Moreover, the outcome in assay [9] was inactive.
On to `COc1ccc2c(c1)[nH]c1c(=O)n(CCN(C)C)cnc12`, for which, in assay [1], the cell count is 660. Moreover, the inhibition was -3.5% (inactive) in assay [1]; 23.1% (inactive) in [3]; 9.61% (inactive) in assay [5]; 2.29% (inactive) in assay [10]; 17% (inactive) in [11]; 24.4% (inactive) in assay [12]. In addition, the inhibition of aggregation in [2] was -8.1% (inactive). The nuclei count in [2] is 102%; in [3], 135%. The z-score in [4] (setting [14]) is -1.37; in assay [4] (setting [15]), 2.24; in [4] (setting [16]) it was -0.536. In addition, the fluorescence slope was -0.449 (inactive) in assay [6] and 0.00667 (inactive) in [8]. The NADPH fluorescence slope in assay [7] is -3.5e-05 (inactive). Further, the molecule was classed as inactive in [9].
`C/C(=C\C(=O)O)CC(=O)O`: the cell count in assay [1] was determined as 333. The inhibition is -2.6% (inactive) in assay [1]; -133% (inactive) in assay [3]; 19.4% (inactive) in [5]; -0.382% (inactive) in [10]; 2.17% (inactive) in assay [11]; 13.5% (inactive) in assay [12]. For the same molecule, in [2], the inhibition of aggregation was 25.8% (inactive). In addition, the nuclei count in assay [2] turned out to be 93.1%; in assay [3], 117%. Also, the z-score in [4] (setting [14]) is 0.304; in assay [4] (setting [15]), -0.204; in [4] (setting [16]), -2.54. Also, the figures for the fluorescence slope in assay [6] and in assay [8] were -0.486 (inactive) and 0.00465 (inactive), respectively. In [7], the NADPH fluorescence slope is -0.000131 (inactive). Also, in assay [9], the result was inactive.
Regarding `Cc1nn(-c2ccccc2)c2c1C(=O)NC(=O)C(C)(C)C2`, the cell count in assay [1] was determined as 526. Also, the inhibition was 2.2% (inactive) in assay [1]; -24.8% (inactive) in assay [3]; -5.81% (inactive) in assay [5]; -12.8% (inactive) in [10]; 14.6% (inactive) in assay [11]; 18.9% (inactive) in assay [12]. The inhibition of aggregation in assay [2] was 9.8% (inactive). The values for the nuclei count in [2] and in assay [3] were 105% and 120%, respectively. The z-score was 0.866 in [4] (setting [14]), 1.24 in assay [4] (setting [15]) and 0.796 in [4] (setting [16]). For the same molecule, the fluorescence slope in assay [6] is -0.52 (inactive); in assay [8] it was 0.00545 (inactive). In addition, in [7], the NADPH fluorescence slope is 4.3e-05 (inactive). For the same molecule, in assay [9], the outcome was inactive.
As to `COc1ccccc1OCC(O)COC(N)=O` (stereo not drawn), the cell count in assay [1] is 634. For the same molecule, the inhibition in [1] was 2.6% (inactive); in [5] it was 19% (inactive); in assay [10] it was -8.84% (inactive); in assay [11], 9.33% (inactive); in assay [12], 35.1% (inactive). Besides, in assay [2], the inhibition of aggregation was -4.9% (inactive). This molecule also had a nuclei count in assay [2] of 109%. The results for the z-score in assay [4] (setting [14]), in [4] (setting [15]) and in assay [4] (setting [16]) were -1.14, 0.796 and 1.17, respectively. Besides, in [6], the fluorescence slope was -0.507 (inactive). In addition, the NADPH fluorescence slope in assay [7] is -3.9e-05 (inactive). The slope in assay [13] was 0.00504 (inactive). Further, the call in assay [9] was inactive.
Take `Cc1oncc1C(=O)Nc1ccc(C(F)(F)F)cc1`: the cell count in assay [1] turned out to be 554. Besides, the inhibition in assay [1] is -5.4% (inactive); in assay [3] it was -80% (inactive); in assay [5], -10.4% (inactive); in assay [10], -2.73% (inactive) and -10% (inactive); in assay [11], -116% (inactive); in [12] it was -197% (inactive). In addition, the nuclei count in assay [3] was found to be 111%. The z-score in assay [4] (setting [14]) turned out to be 0.779; in assay [4] (setting [15]) it was 0.543; in assay [4] (setting [16]), 0.25. In addition, in assay [6], the fluorescence slope was -0.489 (inactive). Besides, in assay [7], the NADPH fluorescence slope was -4.6e-05 (inactive). Besides, the slope in [13] is 0.00635 (inactive). Moreover, the molecule was called inactive in assay [9].
In the case of `COc1cccc2c1C(=O)c1c(O)c3c(c(O)c1C2=O)C[C@@](O)(C(=O)CO)C[C@@H]3O[C@H]1C[C@H](N)[C@H](O)[C@H](C)O1`, the cell count in [1] stood at 564. Moreover, the inhibition in assay [1] was -15.3% (inactive); in assay [5], 96.1% (active); in assay [10], 1.03% (inactive); in assay [11], -38.5% (inactive); in assay [12], 101% (active). For the same molecule, in assay [2], the inhibition of aggregation was 23.4% (inactive). Moreover, the nuclei count in assay [2] is 2.5%. The z-score stood at 0.975 in [4] (setting [14]), 6.47 in [4] (setting [15]) and 3.82 in [4] (setting [16]). Also, the fluorescence slope in assay [6] was -0.456 (inactive). Also, the NADPH fluorescence slope in [7] is 2.3e-06 (inactive). Besides, the slope in [13] was 0.00828 (inactive). Besides, in assay [9], the molecule was called inactive.
As to `Cc1nnc(SCC2=C(C(=O)O)N3C(=O)[C@@H](NC(=O)Cn4cnnn4)[C@H]3SC2)s1`, the cell count in assay [1] was found to be 628. Moreover, the inhibition was -2.9% (inactive) in [1]; -103% (inactive) in [3]; -6.41% (inactive) in [5]; 9.57% (inactive) and 15.2% (inactive) in assay [10]; 9.64% (inactive) in assay [11]; 21.6% (inactive) in assay [12]. For the same molecule, in assay [3], the nuclei count amounted to 125%. The z-score in [4] (setting [14]) was -0.857; in assay [4] (setting [15]), 0.639; in assay [4] (setting [16]), 1.89. Moreover, the fluorescence slope in assay [6] is -0.495 (inactive). For the same molecule, in assay [7], the NADPH fluorescence slope was -4.7e-05 (inactive). The slope in assay [13] is 0.00463 (inactive). Besides, the molecule was classed as inactive in [9].
